Mtb BioA inh – BioA (M. tuberculosis) enzyme inhibition | 360,000 tested, 0.096% active | inhibition, % at 9.99 µM | AID 602481 | purified M. tuberculosis BioA enzyme, plate reader; in the data active = inhibition above about 40%; inconclusive = no clear call, values can overlap the other calls
PfHsp40 yeast – restores yeast growth despite PfHsp40 toxicity. S. cerevisiae expressing PfHsp40, growth rescue, ATP luminescence. 340,000 tested, 0.68% active. growth rescue, % at 12.5 µM; in the data active = growth rescue above about 28%, passing the limit was not always enough; inconclusive = no clear call, values can overlap the other calls;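 also: yeast W303a lacking pdr1 and pdr3 grown in galactose medium; growth measured after three days at 30 °C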
PrP UTR inh – inhibition of PrP 5' UTR reporter expression. inhibition, % (test concentration not listed). AID 488862. cell-based PrP 5' UTR mRNA reporter, plate reader. 340,000 tested, 0.35% active; in the data active = inhibition above about 52%; also: 0 = median of the neutral control wells
FadD28 FP inh – M. tuberculosis FadD28 bisubstrate binding inhibition | FadD28 bisubstrate probe binding, fluorescence polarization | inhibition, % at 12.5 µM | 360,000 tested, 0.22% active; in the data active = inhibition above about 8.5%, passing the limit was not always enough; inconclusive = no clear call, values can overlap the other calls
Y pestis TopoI – Y. pestis Topo-I inhibition via cleavage products; Y. pestis Topo-I cleavage product accumulation, plate reader; activity, % at 10 µM; 360,000 tested, 0.064% active; in the data active = activity above about 50%, passing the limit was not always enough; inconclusive = no clear call, values can overlap the other calls
TcdB inh – blocks C. difficile toxin B glycohydrolase activity. 350,000 tested, 0.24% active. P18177. inhibition, % at 9.99 µM. TcdB glycohydrolase enzymatic assay, plate reader; in the data active = inhibition above about 10%
PrP UTR cherry – prion 5' UTR mRNA inhibition, cherry-pick retest; cell-based prion protein 5' UTR reporter, plate reader; AID 504592; inhibition, % at 2.5 µM; shares compounds with PrP UTR inh; 1,100 tested, 48% active; in the data active = inhibition above about 54%; inconclusive = no clear call, values can overlap the other calls
* marks the source's active call; other numbers are inactive results; ? = inconclusive; · = no result given. Compounds with a hit are over-represented: about 1.2% of the library has one in this group of screens.

SMILES | Mtb BioA inh | PfHsp40 yeast | PrP UTR inh | FadD28 FP inh | Y pestis TopoI | TcdB inh | PrP UTR cherry
COc1cc(OC)c2c(-c3cccc(-c4ccc(C(C)=O)cc4)c3)cc(=O)oc2c1 | -2 | -1 | 64* | 0 | 1 | · | 93*
CC(C)Nc1nnc(SCC(=O)c2c(N)n(Cc3ccccc3)c(=O)n(C)c2=O)s1 | · | 0 | 60* | 1 | 15 | · | -7
Cc1cccc(-n2ncc3c(N(C)C4CCCCC4)ncnc32)c1 | 0 | 3 | 78* | -4 | 7 | 1 | 69*
COc1ccc(CC2C(=O)NC(C)C(=O)N(C)C3C(=O)N(C)C(Cc4ccc(O)c(c4)Oc4ccc(cc4)C3O)C(=O)NC(C)C(=O)NC(C)C(=O)N2C)cc1 (stereo not given) | · | -2 | 53* | -3 | 20 | 1 | 41
O=C(Nc1ccccc1F)N1C[C@@H]2N[C@H](C1)C2c1ccc(-c2ccccc2)cc1 (stereo not given in full) | · | · | · | · | · | 1 | ·
CSC1=NSC2=NC(=O)/C(=C\c3coc4ccccc4c3=O)C(=N)N12 | · | 0 | -34 | 5 | 1 | -1 | ·
N#CC1=C2N=C(N)c3ccccc3N2C2=C(C(=O)CCC2)C1c1cccc(Cl)c1 (stereo not given) | 0 | 1 | 70* | -1 | -2 | -1 | 3
COc1ccc(-c2noc(CCCC(=O)O)n2)cc1 | -1 | 0 | 56* | 0 | 6 | · | 29
C[C@@H]1CCCCO[C@@H](CN(C)Cc2ccncc2)[C@H](C)CN([C@H](C)CO)C(=O)c2cc(NC(=O)c3ccccc3)ccc2O1 | 3 | · | · | · | · | 0 | ·
CC(=O)Nc1ccc2c(c1)C(=O)N(C)[C@H]1CC[C@@H](CC(=O)NCc3ccc4c(c3)OCO4)O[C@@H]1CO2 | 1 | · | · | · | · | · | ·
C[C@@H]1CN([C@H](C)CO)C(=O)c2cc(NC(=O)NC3CCCCC3)ccc2O[C@@H](C)CCCCO[C@@H]1CN(C)C(=O)Nc1ccc(F)cc1 | · | · | · | · | · | 1 | ·
O=C(N/N=C/C(Cl)=C/c1ccccc1)c1cnccn1 | 22 | -1 | -10 | 1 | -10 | · | ·
COC(=O)c1ccc(Cn2cc(/C=C\[N+](=O)[O-])c3ccccc32)o1 | 2 | -1 | 52* | 0 | 4 | -1 | -20
Cc1ccc([C@H]2C(C(=O)O)=CC[C@@H](c3ccc(C(C)C)cc3)N2S(=O)(=O)c2ccc(C)cc2)cc1 | 7 | 8 | -9 | -10 | 27 | 0 | ·
O=C(O)COc1ccccc1/C=C1\SC(=O)N(Cc2ccc(F)cc2)C1=O | 2 | 1 | -2 | -2 | -8 | 3 | ·
Cc1ccc(/C=C2/SC(=S)N(c3ccc(S(=O)(=O)Nc4nccs4)cc3)C2=O)cc1 | -3 | -1 | 83* | -2 | -1 | 1 | -35
COc1c(C)cc(C(=O)C2CCCN(C(=O)c3ccc4[nH]ccc4c3)C2)cc1C (stereo not given) | 2 | 1 | 78* | 0 | 11 | -1 | 0
O=C(Nc1ccc2c(c1)[C@H]1C[C@@H](CC(=O)N3CCOCC3)O[C@@H](CO)[C@H]1O2)Nc1ccccc1F | 0 | · | · | · | · | 1 | ·
O=C(C[C@H]1CC[C@H]2[C@@H](COC[C@@H](O)CN2CC2CCOCC2)O1)NCC1CC1 | 0 | · | · | · | · | -1 | ·
CCN(C[C@H]1N[C@@](Cc2ccccc2)(C(=O)OC)[C@H]2C(=O)N(Cc3ccccc3)C(=O)[C@@H]12)S(=O)(=O)c1ccc(C(F)(F)F)cc1 | -1 | 1 | 86* | -1 | 23 | 0 | -13
C/C=C/COC(=O)c1[nH]c2c(c1C)C(=O)CC(c1ccco1)C2 (stereo not given) | 0 | 2 | 62* | -3 | -8 | 0 | 85*
Cc1c(N(C)CS(=O)(=O)O)c(=O)n(-c2ccccc2)n1C | 0 | -1 | 58* | -3 | -1 | -12 | -26
Cc1nn(CCc2nn[nH]n2)c2nc(-c3ccc(C4CCCCC4)cc3)cc(C(F)(F)F)c12 | · | -1 | 63* | 14* | -2 | 0 | -35
Cc1noc(C)c1S(=O)(=O)Nc1ccc2c(c1)CC(=O)N([C@H](C)CO)C[C@H](C)[C@@H](CN(C)C(=O)Nc1ccc(F)cc1)O2 | 1 | · | · | · | · | 1 | ·
C[C@H](CO)N1C[C@H](C)[C@H](CN(C)C(=O)C2CCCCC2)Oc2ncc(-c3ccncc3)cc2C1=O | 3 | · | · | · | · | 1 | ·
SMILES | Mtb BioA inh | PfHsp40 yeast | PrP UTR inh | FadD28 FP inh | Y pestis TopoI | TcdB inh | PrP UTR cherry
CN1CCN(CC(=O)Nc2cccc(S(=O)(=O)N(C)c3ccccc3)c2)CC1 | 0 | -1 | 91* | · | 1 | 1 | 0
C[C@H](CO)N1C[C@H](C)[C@@H](CN(C)S(C)(=O)=O)Oc2ccc(NC(=O)C3CC3)cc2CC1=O | 2 | · | · | · | · | 0 | ·
Nc1ccc2c(c1)-c1ccc(F)cc1C2=O | · | 4 | 81* | -1 | -8 | 3 | -2
CCC(C)/C=C(C)/C=C/C1=CC2=C(Cl)C(=O)C(C)(OC(C)=O)C(=O)C2=CO1 (stereo not given) | 3 | 0 | -1 | ? | 24 | · | ·
Cc1cc(NC(=O)CSc2nc(-c3ccco3)cc(C(F)(F)F)n2)no1 | -1 | -1 | 67* | -1 | -1 | · | 90*
O=C(CN1CCCc2ccccc21)N/N=C/c1ccccc1 | · | 0 | -61 | -1 | -5 | 0 | ·
CC(C)C[C@H](NC(=O)[C@@H]1CCCN1C(=O)[C@@H](N)Cc1ccc(O)cc1)C(=O)NCC(N)=O | 1 | -1 | 84* | -1 | 2 | 1 | -7
OCC1=C[C@@H](O)[C@@H]2C=CO[C@@H](O[C@@H]3O[C@H](CO)[C@@H](O)[C@H](O)[C@H]3O)[C@H]12 | 1 | 0 | 65* | -2 | 3 | 1 | 4
Cc1nc2c(-c3ccc(Cl)cc3)cnn2c(N)c1-c1ccc(F)cc1 | 5 | 1 | 56* | -3 | -5 | 2 | 5
COc1cc2c3c(c1)C(C)=CC(C)(C)N3C(=O)C2=O | · | 1 | 79* | 0 | -9 | 1 | -2
COCC(=O)N1[C@@H](C#N)[C@@H](c2ccc(C3=CCCCC3)cc2)[C@@H]1CO | -1 | · | · | · | · | -1 | ·
O=C(c1cccc(F)c1)N1CCC(N2CCCCCC2)CC1 | -1 | 0 | -22 | 1 | 5 | · | ·
CN(C)CCNc1ccc2ncn3c4ccc(O)cc4c(=O)c1c23 | · | 0 | 93* | -4 | -42 | -11 | 60*
Cc1cccc(NC(=S)N/N=C/C(C)c2ccccc2)c1C (stereo not given) | · | 0 | 59* | 0 | -6 | 0 | -22
O=S(=O)(N[C@@H]1CCCN(Cc2ccc(OCCO)cc2)C1)c1cc(Cl)ccc1Cl | 2 | · | · | · | · | -1 | ·
O=C(CNC(=O)c1ccc(Cl)cc1)Nc1ccc(Br)cc1C(=O)c1ccccc1 | · | 12 | -11 | -1 | 15 | 1 | ·
COc1ccc2cc3c(N)nn(C(=O)c4ccccc4Cl)c3nc2c1 | · | 0 | 58* | -3 | 12 | 1 | 47
COc1ccc(NC(=O)N(C)C[C@@H]2OCCCC[C@H](C)Oc3ccc(NS(C)(=O)=O)cc3C(=O)N([C@@H](C)CO)C[C@H]2C)cc1 | · | · | · | · | · | 1 | ·
CN1C(=O)c2cc(NC(=O)Nc3ccc(Cl)cc3)ccc2OC[C@H]2O[C@@H](CC(=O)NCCN3CCCCC3)CC[C@@H]21 | 3 | · | · | · | · | -2 | ·
